ChEMBL document CHEMBL4513216, “Probing the Open Global Health Chemical Diversity Library for Multistage-Active Starting Points for Next-Generation Antimalarials” (ACS Infect Dis, 2020)
The campaign covered roughly 69,000 compounds. About 8,600 (12%) showed an effect of 50% or more. Shown is part of a subset that was picked to be rich in strong results.

The compounds below were run on Plasmodium berghei (assay: Screen against P. berghei liver stage (PbLuc), transformed with Luciferase, at 10uM). Details: tested at 10 uM.
Assay type: functional, HepG2

Structure (SMILES)	INHIBITION
CN1CCc2nc(C3CCCN(C(=O)CC4CCCCC4)C3)ncc2C1 (centres undefined)	27.8%
CCCNC(c1cccnc1)c1ccc(F)c(C)c1 (centres undefined)	-24.7%
COCCN1CCC(CNc2cnc3ccccc3n2)CC1	46.1%
O=C1[C@H]2CN(c3ncccn3)C[C@H]2CN1CC1CC1	64.2%
O=c1[nH]c(N2CC(O)C2)nc2c1cnn2-c1ccccc1	17.1%
CCCC(=O)N1CC[C@@H]2[C@H](CC1)N(Cc1cccnc1)CCS2(=O)=O	-1.53%
CC(C)NCc1cccnc1N1CCN(c2ccccn2)CC1	37.7%
CCCc1cc(=O)[nH]c(-c2ccccc2CN(C)CCn2cccn2)n1	16.1%
CCOc1ccc(NC(=O)Nc2cnc(N3CCOCC3)nc2)cc1	-8.66%
Cc1ncnc(NCC(C)N(C)c2ccccc2)c1C (centres undefined)	68.6%
O=C(c1ccncc1F)N1CC[C@@H]2CN(c3ncccn3)CCO[C@@H]2C1	-1.55%
Cc1ccc(CN2CCC3(CC2)C(c2ccccc2)CC(=O)N3C)o1 (centres undefined)	51.2%
OCc1ccc(CN2CCC(n3cc(-c4ccc(F)cc4)nn3)CC2)o1	-0.529%
Cc1ccc(N(C)[C@@H]2CC[C@@H]3CN(C(=O)CC4CCOCC4)C[C@@H]32)nn1	-16%
Cc1nc(CN2CCN(C(=O)c3sccc3C3CC3)CC2)oc1C	1.75%
CN(Cc1ccncc1)C(CO)c1cccc(Br)c1 (centres undefined)	4.52%
O=C1CC2(CCN(C(=O)C3CCCCC3)C2)Nc2ccccc2N1 (centres undefined)	28.4%
CC(C)N1CCCCC1c1cc(CO)[nH]n1 (centres undefined)	-8.24%
CC(C)Cc1noc(CN2CCN(CCO)CC2)n1	48.9%
C[C@@H](O)CNC(=O)c1nc(CC(=O)Nc2cccc(C(F)(F)F)c2)no1	29.9%
Cc1noc(C)c1C(=O)N1CCCC(c2c(C)c(=O)nc3n2CCC3)C1 (centres undefined)	55.6%
Cc1ccc(CN2CC[C@@H]3[C@@H](CO[C@H]3CN(C)C)C2)o1	61.1%
O=C1CCC(c2ccccc2)=NN1CN1CCCCCC1	25.3%

Structure (SMILES)	INHIBITION
C=C(C)COc1cccc(CNC(CC)c2ccnn2C)c1 (centres undefined)	66.6%
Cn1nnc2c1C(COCc1ccccn1)CN(C(=O)c1ccsc1)C2 (centres undefined)	1.9%
N#CC1(C(=O)N2C[C@H](Nc3ccnc(N)n3)[C@@H](C3CC3)C2)CCOCC1	26.9%
Cc1noc([C@]23COC[C@H]2CN(C(=O)CN(C)C)C3)n1	46.6%
O=C(C1CC(=O)N(c2ccccc2Br)C1)N1CCCCCC1 (centres undefined)	21.8%
COc1ccc(OCCN(C)c2cc(C)nc(N)n2)cc1	45.4%
CN(Cc1cc2n(n1)CCN(C(=O)c1cccnc1)C2)Cc1nccs1	-10.6%
CC(=O)N1CCc2nc(C3CCN(C(=O)c4ccccc4)C3)ncc2C1 (centres undefined)	-29.8%
Cc1cc(S(=O)(=O)N2CCc3ccc(F)cc32)cc(C(=O)O)c1C	61.3%
CN(Cc1cn2ccccc2c1C#N)C1CCCN(c2cccnn2)C1 (centres undefined)	59.4%
CN(C)C[C@H]1OC[C@@H]2CCN(C(=O)c3ccc[nH]3)C[C@@H]21	29.8%
CNS(=O)(=O)Cc1cccc(CNc2ccc(C#N)cn2)c1	-55%
CCN(C(=O)CCCOc1ccccc1F)c1ccncc1	-26.8%
O=C(O)c1ccc(-c2cscn2)cc1	-36.1%
CC(C)c1nc(CN(C)Cc2ncccc2C(=O)O)cs1	15.7%
Cc1cc(C)n(CCCN(C)c2cc(C3CC3)ncn2)n1	8.7%
O=C(NCCSCc1ccco1)c1ccc(N2CCOCC2)cc1	17.7%
CCOc1ccc(C(=O)N(C)Cc2nccn2CC(F)(F)F)cc1	21.7%
COCCN1C(=O)[C@]2(CC[C@@H]3CN(Cc4ccccc4F)C[C@@H]32)N=C1C	14.9%
CCn1c(N)nc2cc(C(=O)NCCCc3ccccn3)cnc21	11.8%
N#Cc1ccc(CN2CCOCC2)cc1	40.6%
CN(Cc1cccc(C(N)=O)c1)Cc1nc2c(cnn2C)c(=O)[nH]1	-29.7%
CNS(=O)(=O)c1cccc(C(C)NCc2cccc(C)c2C)c1 (centres undefined)	52.6%

Structure (SMILES)	INHIBITION
CN(C(=O)Cc1ccccc1F)C1CCN(c2ccccn2)CC1	52.3%
NC(=O)COc1cccc(C(=O)NCc2ccc(Cl)s2)c1	3.03%
Cc1cc(C(=O)N2CCc3nc(N4CCOCC4)nc(C)c3C2)c(C)o1	55.7%
c1cncc(OCC2CC3(CCN(CC4CC4)CC3)CO2)c1 (centres undefined)	13.7%
CN(Cc1cc2n(n1)CCNC2)Cc1n[nH]c2c1CCCCC2	44.3%
O=C(c1ccsc1)N1CCc2ncc(Cn3cncn3)n2CC1	62.5%
Cc1nn(C)c(N(C)C)c1CNCc1cccnc1-n1cncn1	26.1%
CN(C)C(=O)CN1CCC2(CCCN(Cc3ccoc3)C2)C1=O (centres undefined)	53.9%
Cc1nc(C)n(CC2CCCN(Cc3cccc4c3OCCO4)C2)n1 (centres undefined)	38.8%
COCCNC(=O)CCNC(=O)c1ccc(N2CCC(C)=N2)cc1	40.2%
CN(Cc1nc2ccccc2c(=O)[nH]1)C[C@@H]1CCCN2CCCC[C@H]12	42.6%
CCS(=O)(=O)N1CCn2cc(CN(C)Cc3ccco3)nc2C1	47.4%
O=C(c1cscn1)N1CC[C@H]2C[C@@H](c3ccncn3)O[C@@H]2C1	43.9%
CCOc1ccc(C(=O)CCC(=O)NCCc2nncn2CC)cc1C	15%
NC(=O)Cn1c(CO)cnc1SCc1ccccc1Cl	-4.01%
c1nc(N2CCCC(Cn3cncn3)C2)c2sccc2n1 (centres undefined)	85.4%
CC(=O)Nc1ccc(-c2cn(CCn3c(C)cc(C)nc3=O)nn2)cc1	-31.1%
CN1CCCC(CCC(=O)NCCCn2ncc3ccccc32)C1 (centres undefined)	17%
COCCN1CCC2(CC1)CC(NC(=O)C1CC1)c1ccccc1O2 (centres undefined)	16.1%
Cc1cnn(CC(=O)NCC2CCN(c3cc(Cl)ccc3C)C2)c1 (centres undefined)	-47.28%
CC(=O)NCc1cc2n(n1)CCN(Cc1cccc(CCN)c1)C2	-7.53%
O=C(CN1CCCS1(=O)=O)Nc1ccc(OC2CCCC2)cc1	-5.94%
CCc1nc(C2CCCN(C(=O)c3cccnc3O)C2)no1 (centres undefined)	9.14%
